Source: PubChem BioAssay (several laboratories)
Rin1-Abl PPI inh: inhibitors of Rin1-Abl protein binding, primary screen, biochemical, TR-FRET; Tyrosine-protein kinase ABL1 (Homo sapiens) + Ras and Rab interactor 1 (Homo sapiens), …; inhibition, % at 7.35 µM; 360,000 compounds, 0.4% hits; AID 588664, 2011; in the data active = inhibition above about 5%, passing the limit was not always enough
IDE cell activ: human IDE activators in live cells, primary screen, fluorescence polarization, HEK cells, FAbeta-B substrate | FAbeta-B cleavage; 0% vehicle, 100% cell-free pure enzyme wells | activation, % at 5.96 µM | Insulin-degrading enzyme (Homo sapiens), P14735 | AID 493087, 2011 | 340,000 compounds, 0.073% hits;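 active = activation above the mean of all tested compounds plus 3 SD, set per screening campaign, cut at about 17% in these data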
TPT1 inh: Candida albicans TPT1 enzyme inhibitors, primary screen, biochemical, fluorescence polarization | tRNA 2'-phosphotransferase TPT1 (Candida albicans SC5314) | recombinant caTPT1, FP RNA substrate dephosphorylation | inhibition, % at 5 µM | 300,000 compounds, 0.81% hits | AID 1962, 2009;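 active = inhibition above the mean of all tested compounds plus 3 SD, set per screening campaign, cut at about 24% in these data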
IDE cell inh: human IDE inhibitors in live cells, primary screen, fluorescence polarization, HEK cells, FAbetaB substrate; Insulin-degrading enzyme (Homo sapiens), P14735; FAbetaB cleavage; inhibition, % at 5.59 µM; 320,000 compounds, 0.41% hits; AID 434962, 2010;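 active = percent inhibition above the average of all tested compounds plus 3 SD, set per screening campaign, cut at about 16% in these data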;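 also: IDE supplied by intact live HEK cells; FP after avidin binding of uncleaved biotin substrate so inhibition keeps polarization high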
Calb FLC: C. albicans growth inhibition with fluconazole, primary screen, CaCi-2 strain, Alamar Blue fluorescence; 300,000 compounds, 0.57% hits; C. albicans CaCi-2 (fluconazole-resistant clinical isolate) + fluconazole, 48 h; growth inhibition, % (no concentration beside the values);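 active = growth inhibition above about 58% in most replicates, limit read from the data, passing the limit was not always enough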;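 also: all wells also contain fluconazole at 8 µg/ml as a sub-toxic cotreatment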
Rpn11 inh: Rpn11 (PSMD14) deubiquitinase inhibitors, primary screen, biochemical, fluorescence polarization, uHTS | 26S proteasome non-ATPase regulatory subunit 14 (Homo sapiens), O00487 | human 26S proteasome, Ub4-pepOG fluorescence polarization; 20S core pre-blocked with epoxomicin | inhibition, % at 20 µM | 360,000 compounds, 0.59% hits | AID 588493, 2011;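 active = inhibition at 20 µM, scaled to each plate's controls, above about 33%, limit read from the data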
Rpn11 confirm: Rpn11 (PSMD14) deubiquitinase inhibitors, confirmation, biochemical, fluorescence polarization, single concentration; purified human 26S proteasome, Ub4-pepOG fluorescence polarization; proteasome pretreated with epoxomicin; 1,900 compounds, 29% hits; inhibition, % at 20 µM; shares compounds with Rpn11 inh
MMP-2 counter: MMP-2 enzyme inhibition, confirmation, counter-screen for RPN11 inhibitor project, biochemical, fluorescence, single concentration | shares compounds with Rpn11 inh | recombinant MMP-2, FRET peptide cleavage fluorescence | inhibition, % at 20 µM | 1,900 compounds, 4% hits | AID 602330, 2012;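 also: human MMP-2 activated beforehand with APMA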
Thrombin FP: bovine thrombin protease inhibition, confirmation, counter-screen for Rpn11 inhibitor project, biochemical, fluorescence polarization, single concentration; AID 602333, 2012; 1,900 compounds, 13% hits; inhibition, % at 20 µM; bovine thrombin cleavage of Ub4-pepOG; shares compounds with Rpn11 inh;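 active = mean inhibition at least 40% at 20 µM, or signal 3 deviations below plate average, so some actives read negative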
Large screens that a line does not name were inactive (follow-up assays come after a bar, where shown). Rows were chosen to be rich in hits. Some 2.3% of all compounds tested hit in one or more screens of this group. Rule as the data show it, unless noted: active = inhibition above about 40%; inactive = the rest.

COC(=O)C1=C(O)/C(=C\c2ccc(O)c(OC)c2)N=C1C	Rpn11 inh 60 | Rpn11 confirm inactive | MMP-2 counter inactive | Thrombin FP inactive
Clc1ccc(-c2c[n+](Cc3ccc(Cl)cc3Cl)c3n2CCCCC3)cc1	none
O=C(O)CNC(=O)/C(=C\c1ccc2c(c1)OCO2)NC(=O)c1ccc(Br)cc1	none (no result: IDE cell activ)
O=NN(CC(=O)NN=CC=Cc1ccccc1)CC(=O)NN=CC=Cc1ccccc1	Rpn11 inh 72 (no result: IDE cell activ, TPT1 inh, IDE cell inh, Calb FLC) | Rpn11 confirm inactive | MMP-2 counter inactive | Thrombin FP inactive
COc1ccc(CN2C(=O)C(Cc3ccccc3)Nc3ncnc(N4CCc5ccccc5C4)c32)cc1 (stereo not drawn)	none (no result: Rin1-Abl PPI inh, IDE cell activ, Rpn11 inh)
O=C(NCc1ccco1)c1cccc(N2CCCC2=O)c1	Rpn11 inh active | Rpn11 confirm inactive | MMP-2 counter inactive | Thrombin FP inactive
Cc1ccc2sc(NNC(=O)c3cc(=O)c4ccccc4o3)nc2c1C	Rpn11 inh 48 | Rpn11 confirm inactive | MMP-2 counter inactive | Thrombin FP inactive
COc1ccc(OC2C(=O)N(Cc3ccc(F)cc3)C2c2ccc(OC)c(OC)c2)cc1 (stereo not drawn)	none
Cn1c(=O)c2cc(NC(=O)Nc3cccnc3)ccc2n1Cc1ccc(Cl)cc1	Rpn11 inh 46 (no result: IDE cell activ, TPT1 inh, IDE cell inh, Calb FLC) | Rpn11 confirm inactive | MMP-2 counter inactive | Thrombin FP inactive
CC(C)COc1ccc(-c2nn(-c3ccccc3)cc2/C=C2/SC(=S)N(CC(=O)O)C2=O)cc1	Rpn11 inh 49 | Rpn11 confirm 41 | MMP-2 counter inactive | Thrombin FP 49
CCOC(=O)Cn1c(=NC(=O)c2nc3ccccc3s2)sc2cc(S(N)(=O)=O)ccc21	Rpn11 inh 41 | Rpn11 confirm inactive | MMP-2 counter inactive | Thrombin FP inactive
Cc1c2cc[n+](CCN3CCCCC3)cc2c(C)c2c1[nH]c1ccc(O)cc12	Rpn11 inh 90 (no result: TPT1 inh, IDE cell inh, Calb FLC) | Rpn11 confirm 69 | MMP-2 counter 42 | Thrombin FP inactive
COC(=O)C1=CC(C(=O)c2cccs2)=NN(c2ccc(OC)cc2)C1C(=O)OC (stereo not drawn)	Rpn11 inh 44 | Rpn11 confirm inactive | MMP-2 counter inactive | Thrombin FP inactive
CCc1ccc(OCC(=O)NNC(=O)c2cc(S(=O)(=O)N(C)C)ccc2N2CCCC2)cc1	Rpn11 inh 44 | Rpn11 confirm 56 | MMP-2 counter inactive | Thrombin FP inactive
O=[N+]([O-])c1ccc(NN=Cc2cccc3ccccc23)cc1	Rpn11 inh 51 (no result: TPT1 inh, IDE cell inh, Calb FLC) | Rpn11 confirm inactive | MMP-2 counter inactive | Thrombin FP inactive
Cc1ccc2nc(N3C(=O)C(O)=C(C(=O)c4ccc(C)o4)C3c3ccco3)sc2c1 (stereo not drawn)	none (no result: TPT1 inh, Calb FLC)
COc1ccc2c(c1)C1=NN(/C(C)=C/C(C)=O)C(c3cccc(F)c3)C1CC2 (stereo not drawn)	Rpn11 inh 59 | Rpn11 confirm inactive | MMP-2 counter inactive | Thrombin FP inactive
Cc1ccc(C(=O)Nn2c(O)c(C=C3N=c4ccccc4=N3)sc2=S)cc1	none
C/C(=N\NS(=O)(=O)c1ccc([N+](=O)[O-])cc1)c1ccc2c(c1)OCO2	none (no result: TPT1 inh, IDE cell inh)
CC(=O)c1ccc(NC(=O)C2CCN(S(=O)(=O)c3ccc4c(c3)N(C(C)=O)CCO4)CC2)cc1	none
O=C(c1ccccc1)N1CCN(C2CCCCC2)CC1	none
O=C1C(=Cc2cn(-c3ccccc3)nc2-c2ccc(OCc3ccccc3)cc2)SC(=S)N1CCS(=O)(=O)O	Rpn11 inh 98 (no result: IDE cell activ, TPT1 inh, IDE cell inh, Calb FLC) | Rpn11 confirm 90 | MMP-2 counter inactive | Thrombin FP 134
COc1ccnc(Oc2ccccc2)c1C(=O)N/C=N/OCc1ccccc1	none
